Here are results for 42 molecules from the supplement of paper PMC10732440.

± gives the standard deviation of the averaged measurements.

The subject of this assay is Caenorhabditis elegans N2 infected with Nematocida parisii ERTm1. Briefly: progeny production relative to DMSO uninfected control; higher = more progeny despite microsporidia infection (inhibition of infection with low host toxicity). To be noted: infection time 6 days. In outline:
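Compound was pinned to 100 μM or 40 μM in 1% DMSO into 96-well plates containing K-medium, E. coli OP50, 15,000 N. parisii spores/μL and 100 synchronised wild-type C. elegans L1 larvae per well. Following 6 days of shaking at 21°C, worms were Rose Bengal-stained, scanned and counted with WorMachine, in three runs per compound and dose. Progeny production appears as a replicate-averaged percentage of spore-free vehicle wells.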

As to `O=[N+]([O-])c1cn2c(n1)OC[C@@H](OCc1ccc(OC(F)(F)F)cc1)C2`, the progeny production is, setting by setting: (40 µM) 7.03 ± 0.77%; (100 µM) 11.4 ± 5.1%.
For `OB1OCc2cc(Cl)ccc21` the same measures were 4.68 ± 1.6% and 21.3 ± 17%.
Turning to `CC1(C)Cc2c(C#N)c(SCCc3ccccc3)nc(N3CCOCC3)c2CO1`, the progeny production reads like this: (40 µM) 3.65 ± 0.7%; (100 µM) 18.8 ± 15%.
As for `Cc1ccc(C)c(OCCCCCCN2C[C@H](O)[C@@H](O)[C@H](O)[C@H]2CO)c1`, the progeny production is, setting by setting: (40 µM) 3.54 ± 0.93%; (100 µM) 14.1 ± 11%.
On the same counts, the results for `O=c1cc(Nc2ccc3ccccc3c2)[nH]c(=O)[nH]1` are 7.88 ± 1.4% and 8.48 ± 9.1%.
As to `Cc1onc(-c2ccccc2Cl)c1C(=O)N[C@@H]1C(=O)N2[C@@H]1SC(C)(C)[C@@H]2C(=O)O`, the progeny production by setting is: (40 µM) 2.76 ± 1.9%; (100 µM) 19.1 ± 12%.
Take `O=C(NC(=O)N1CCCc2ccccc21)c1cccc(Cl)c1`: the progeny production runs as follows: (40 µM) 2.7 ± 0.83%; (100 µM) 19.9 ± 14%.
On the same counts, the results for `C[C@@H](NC(=O)c1cccc(-c2cnc(-c3cc4ccccc4cn3)[nH]2)c1)c1ccc(F)cc1` are 5.74 ± 3.9% and 8.24 ± 5.7%.
As for `N=c1n(CCN2CCCCC2)c2ccccc2n1CC(O)COc1ccc(Cl)cc1Cl` (centres undefined), the progeny production by setting is: (40 µM) 5.53 ± 1.7%; (100 µM) 9.49 ± 8.7%.
As to `CC1(C)CC(NC(=O)C(=O)Nc2ccc(Cl)cc2)CC(C)(C)N1`, the progeny production came to 2.32 ± 0.043% (40 µM) and 8.19 ± 5.5% (100 µM).
`Nc1cnn(C2OC(CO)C(O)C2O)c(=O)n1` (centres undefined) gave a progeny production (40 µM) of 3.5 ± 1.1% and a progeny production (100 µM) of 13.1 ± 5.4%.
As for `COc1ccc2cc3[n+](cc2c1OCCN(CCn1cncn1)Cc1ccc(F)cc1F)CCc1cc2c(cc1-3)OCO2`, the progeny production came to 5.91 ± 1.2% (40 µM) and 17.3 ± 14% (100 µM).
Consider `CC(C)(C)NC(=O)[C@@H]1C[C@@H]2CCCC[C@@H]2CN1C[C@@H](O)[C@H](Cc1ccccc1)NC(=O)[C@H](CC(N)=O)NC(=O)c1ccc2ccccc2n1`, for which the progeny production reads like this: (40 µM) 6.54 ± 4.7%; (100 µM) 6.35 ± 4.1%.
On the same counts, the results for `CCOCc1nc2c(N)nc3ccccc3c2n1CC(C)(C)O` are 3.75 ± 1.7% and 14.8 ± 5.8%.
Take `CCCCC(CC)CNC(=N)NC(=N)NCCCCCCNC(=N)NC(=N)NCC(CC)CCCC` (centres undefined): the progeny production (40 µM) was 5.25 ± 0.29% and the progeny production (100 µM) is 24.3 ± 32%.
On the same counts, the results for `COc1cc2c(O)c3c(c(-c4ccc5c(c4)OCO5)c2cc1OC)C(=O)OC3` are 4.37 ± 1.7% and 3.64 ± 3.2%.
In turn, `CCc1oc2ccccc2c1C(=O)c1ccc(O)cc1` displayed a progeny production (40 µM) of 11.4 ± 2.5% and a progeny production (100 µM) of 16.8 ± 0.54%.
On to `O=C(O)c1ccc(-c2ccc(O[C@H]3O[C@H](CO)[C@@H](O)[C@H](O)[C@@H]3O)cc2)cc1`, for which the progeny production was 5.12 ± 2.8% (40 µM) and 7.21 ± 4.6% (100 µM).
On the same counts, the results for `CC(C)Oc1ccc(-n2cnc3cc(/C=C\c4ccc(C(C)(C)O)cc4)ccc32)cc1` are 5 ± 1.6% and 10.6 ± 2%.
Consider `COc1c(F)c(F)cc2c(=O)c(C(=O)O)cn(C3CC3)c12`, for which the progeny production reads like this: (40 µM) 6.01 ± 4.3%; (100 µM) 12.9 ± 4.6%.
For the molecule `CC(C)(C)c1cccc(-c2nc3cc(C(=N)N)ccc3[nH]2)c1O`, the progeny production by setting is: (40 µM) 2.13 ± 0.25%; (100 µM) 20.4 ± 23%.
As for `COc1ccc(CNC(=O)C(NS(=O)(=O)c2ccc3nc(C)sc3c2)C(C)C)cc1` (centres undefined), the progeny production came to 4.14 ± 1.6% (40 µM) and 6.87 ± 4% (100 µM).
In the case of `Cc1ccc(N2CCC(CCOc3ccc(S(C)(=O)=O)cc3)CC2)nn1`, the progeny production (40 µM) was determined as 4.13 ± 1% and the progeny production (100 µM) is 11.1 ± 10%.
For `C[C@@H](O)[C@H](N)C(=O)NS(=O)(=O)c1cccc(-c2ccc3[nH]ncc3c2)c1`, the progeny production by setting is: (40 µM) 3.15 ± 1.8%; (100 µM) 20.2 ± 20%.
`O=S(=O)(Nc1cccc2cccnc12)c1ccccc1`: the progeny production is 5.03 ± 2.5% (40 µM) and 12.9 ± 7.2% (100 µM).
For the molecule `O=C(Cn1cnc2ccccc2c1=O)Nc1ccccc1`, the progeny production runs as follows: (40 µM) 5.46 ± 4.2%; (100 µM) 8.2 ± 5.5%.
`OC1O[C@H](CSc2ccc(F)cc2)[C@@H](O)[C@H]1O` (some centres undefined): the progeny production reads like this: (40 µM) 5.22 ± 0.52%; (100 µM) 9.44 ± 6.8%.
As for `CCc1cc(Nc2cc(=O)n(CCN3CCN(C(=O)c4ccccc4)CC3)c(=O)[nH]2)ccc1C`, the progeny production reads like this: (40 µM) 5.16 ± 2.4%; (100 µM) 21 ± 12%.
As for `Nc1cccc(-c2nc(N)nc(NC3Cc4ccccc4C3)n2)c1`, the progeny production is, setting by setting: (40 µM) 8.19 ± 3.8%; (100 µM) 20.6 ± 10%.
For `CN(C)c1[nH]c(=O)ncc1F` the same measures were 3.57 ± 3.5% and 14.8 ± 7.8%.
As to `NC1C2CC3CC(C2)CC1C3` (centres undefined), the progeny production is, setting by setting: (40 µM) 4.96 ± 2.6%; (100 µM) 13.2 ± 3.6%.
With `CC(C)(C)c1ccc(OCCn2nc(C(=O)O)c3ccccc3c2=O)cc1`, the progeny production (40 µM) worked out at 4.58 ± 1.4% and the progeny production (100 µM) was 12 ± 6.5%.
Turning to `CC(Cc1ccccc1)C(=O)Nc1ccc(Cl)cc1C(=O)O` (centres undefined), the progeny production by setting is: (40 µM) 7.65 ± 4.2%; (100 µM) 14.4 ± 0.88%.
For `COc1ccc2c(c1OC)C(=O)OC2C1c2c(cc3c(c2OC)OCO3)CCN1C` (centres undefined) the same measures were 5.88 ± 3.7% and 14.7 ± 9.2%.
As for `O=C(NCc1ncc(C(F)(F)F)cc1Cl)c1c(Cl)cccc1Cl`, the progeny production came to 3.33 ± 0.85% (40 µM) and 8.17 ± 5.4% (100 µM).
Consider `Nc1nc(Nc2ccc3nc(-c4ccc(F)cc4)cc(N)c3c2)cc(-c2ccccc2)n1`, for which the progeny production stood at 3.92 ± 1.1% (40 µM) and 7.7 ± 7.8% (100 µM).
For `[N-]=[N+]=N[C@H]1C[C@H](n2ccc(=O)[nH]c2=O)O[C@@H]1CO` the same measures were 4.8 ± 1.5% and 11.5 ± 5.3%.
As to `COc1cc(C2C3=C(CC(C)(C)CC3=O)Nc3ccccc3N2C(C)=O)ccc1OCc1ccccc1` (centres undefined), the progeny production runs as follows: (40 µM) 2.3 ± 0.93%; (100 µM) 15.1 ± 15%.
On the same counts, the results for `CN(C)CCCNC(=O)c1ccc(-c2cc(O)c3ncccc3c2)cc1` are 5.74 ± 3.9% and 10.5 ± 6.4%.
For `FC(F)(F)Oc1ccc(Nc2ccc3cccc(Cl)c3n2)cc1`, the progeny production runs as follows: (40 µM) 6.88 ± 1.5%; (100 µM) 11.1 ± 7.2%.
Turning to `CCc1nc2ccc(Cl)cn2c1C(=O)NCc1ccc(N2CCC(c3ccc(OC(F)(F)F)cc3)CC2)cc1`, the progeny production was 4.78 ± 2.6% (40 µM) and 6.24 ± 4.5% (100 µM).
As for `C=C[C@]1(C)C[C@@H](OC(=O)CS[C@@H]2C[C@H]3CC[C@@H](C2)N3C)[C@]2(C)[C@H](C)CC[C@]3(CCC(=O)[C@H]32)[C@@H](C)[C@@H]1O`, the progeny production by setting is: (40 µM) 11.3 ± 8.7%; (100 µM) 15.1 ± 6.1%.
